HP1b binding inh: inhibitors of HP1-beta chromodomain binding to methylated histone tails. P83916. AlphaScreen HP1-beta / biotin-H3K9me3 peptide binding. Potency, µM (titrated, usually from 114 µM), without a hit: at the highest dose activity change, negative = inhibition, actives largely listed as inhibitors. hit rate 0.56% among 390,000; further: nearly all actives have a fitted effect of over 70% in size
Target sequence (P83916 whole entry, looked up): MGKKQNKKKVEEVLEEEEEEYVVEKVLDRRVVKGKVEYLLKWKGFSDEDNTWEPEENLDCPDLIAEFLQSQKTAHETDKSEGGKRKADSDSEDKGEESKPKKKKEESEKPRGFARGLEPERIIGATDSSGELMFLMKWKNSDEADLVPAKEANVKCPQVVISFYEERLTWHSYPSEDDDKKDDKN
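HP1-beta protein (50 nM final) preincubated 30 min at room temperature with biotinylated H3(1-18)K9me3 peptide (50 nM) in PBS pH 7.4, 0.01% Tween-20, then compound added for 30 min. AlphaScreen streptavidin donor/nickel chelate acceptor beads (10 ug/mL final), 30 min dark, luminescence read.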
JMJD2A Tudor: blocks the human JMJD2A Tudor domain | O75164 | AlphaScreen JMJD2A-Tudor / H3K4me3 peptide binding | Potency, µM (doses to about 114 µM), for the others: top-dose activity change, negative = inhibition, hits mostly inhibitors | hit rate 4.4% among 390,000 | AID 504339; further: on the % scale 0 is the no-effect control and ±100 the full control effect; nearly all actives have a fitted effect of over 50% in size
Sfp inh: blocks B. subtilis Sfp PPTase activity; Q9F4F7; Biochemical Sfp PPTase activity, qHTS; Potency, µM, for the others: largest response in the series, negative = inhibition, actives largely listed as inhibitors; hit rate 3.5% among 310,000; AID 1490;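 further: the enzyme is Sfp with the accession as filed and its product quenches rhodamine fluorescence; 0% = enzyme reaction without inhibitor and -100% = no enzyme wells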
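Compounds were incubated with enzyme (final 15 nM) for 15 min at room temperature before substrate addition started the reaction. Fluorescence at 525 nm excitation, 598 nm emission was recorded immediately and after 30 minutes.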
BAZ2B inh: inhibitors of human BAZ2B bromodomain. Q9UIF8. Potency, µM (doses to about 114 µM), without a hit: at the top dose activity change, negative = inhibition, hits mostly inhibitors. hit rate 4.4% among 360,000. AlphaScreen BAZ2B-H3K14Ac peptide displacement; further: on the % scale 0 is the no-effect control and ±100 the full control effect; nearly all actives have a fitted effect of over 60% in size
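AlphaScreen luminescence quantifies BAZ2B engagement of H3K14Ac peptide; the protein and biotinylated peptide are both at 50 nM final, buffer PBS pH 7.4 with 0.01% Tween-20, all steps at room temperature.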
G9a block: G9a (human) methyltransferase inhibition | AID 504332 | Q96KQ7 | Potency, µM (highest dose often 102 µM), for the others: top-dose activity, negative = inhibition, most hits filed as inhibitors | hit rate 8.8% among 350,000 | G9a H3K9 monomethylation, AlphaScreen, 2 h; further: on the % scale 0 is the no-effect control and ±100 the full control effect; nearly all actives have a fitted effect of over 75% in size
Target sequence (Q96KQ7 913-1193 limits assumed): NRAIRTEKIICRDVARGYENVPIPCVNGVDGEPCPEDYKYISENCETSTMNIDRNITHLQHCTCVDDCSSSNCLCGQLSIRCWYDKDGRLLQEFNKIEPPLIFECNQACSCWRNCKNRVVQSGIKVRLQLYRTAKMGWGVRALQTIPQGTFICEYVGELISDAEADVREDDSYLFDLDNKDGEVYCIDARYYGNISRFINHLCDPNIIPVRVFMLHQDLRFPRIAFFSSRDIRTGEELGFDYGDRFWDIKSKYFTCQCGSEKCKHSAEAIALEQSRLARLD
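Methyltransferase reactions run at room temperature for 2 h (20 nM enzyme, 500 nM biotin-H3K9 peptide, 20 uM SAM) after a 15 min compound preincubation; product detected by AlphaScreen beads and anti-H3K9me1 antibody.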
PLK1 PBD block: blocks phosphopeptide binding to human PLK1 polo-box domain; Potency, µM, for inactives: max response, negative = inhibition, most hits filed as inhibitors; hit rate 2.8% among 360,000; AID 720504; Plk1 PBD binding of FITC phosphopeptide, fluorescence polarization; further: series mostly up to about 57 µM; on the % scale 0 is the no-effect control and ±100 the full control effect; nearly all actives have a fitted effect of over 65% in size
An asterisk follows results filed as active; ? = inconclusive; . = no result shown; [ ] = another dose, or the depositor's remark. In the library only some 12% were active in any assay of this set; here they are far more common. The call rests on the fitted dose curve; in most records, active means well fitted curve in the direction sought with a large enough effect; inconclusive means small, poorly fitted or top-dose-only effect, or another doubt; inactive means no such curve, though single readings can be large; an effect the other way counts as inactive or inconclusive. Potency means the concentration at half of the fitted maximal effect.

SMILES | HP1b binding inh | JMJD2A Tudor | Sfp inh | BAZ2B inh | G9a block | PLK1 PBD block
CC1CCCCN1Cc1nc2ccccc2c(=O)[nH]1 (centres undefined) | 15% | 79µM* | -9% | -33% | 5%[12.7 µM] | 3%
O=c1[nH]c(=S)[nH]cc1S(=O)(=O)c1cccc(Cl)c1 | 18% | -33% | -26% | -16% | 40µM* | -27%
CC(=O)C1=C(O)C(=O)N(Cc2ccco2)C1c1ccccc1F (centres undefined) | 13% | -29% | -16% | -33% | -22% | -13%
C=CCNC(=S)N/N=C(\C)c1ccccn1 | 31% | 45µM* | 79µM* | 4.5µM* | -2% | -10%
COC(=O)c1c(=O)n(O)c2ccc(OC)cc2[n+]1[O-] | 15% | ? | ? | ? | 32µM* | -16%
O=C(Cc1c(F)cccc1Cl)NNC(=S)Nc1ccc(S(=O)(=O)Nc2ncccn2)cc1 | 41% | -18% | 11% | -4% | 28µM* | -7%
[O-]/C(=C(\C(=S)Nc1cccc2ccccc12)[n+]1ccccc1)c1ccc2c(c1)OCCO2 | -16% | ? | 45µM* | 56µM* | 8.9µM* | ?
COc1ccccc1/C=C1\SC(=S)N(CCC(=O)N2CCCCC2CCO)C1=O (centres undefined) | -11% | ? | -5% | -33%[57.1 µM] | ? | -11%
O=C(Nc1ccc(F)c(F)c1)c1ccc(=O)n(Cc2ccc(F)cc2)c1 | 31%[57 µM] | 2% | . | 3% | 5%[59 µM] | .
COc1ccc(C(=O)CSc2nccn2C)cc1 | 4% | -12% | 56µM* | -30% | 50µM* | -16%
CCOC(=O)c1ccc(NC(=O)CCn2nnc3ccccc32)cc1 | 32% | 2% | 2% | 1% | -3%[59 µM] | 0%
COc1ccc(C(=O)/C=C/c2cn(CC(O)CN3CCc4ccccc43)c3ccccc23)cc1OC (centres undefined) | -32% | 20µM* | . | 10µM* | ? | .
CN(C)c1ccc(C(=O)N/N=C/c2ccccn2)cc1 | 41% | -24% | ? | 6% | 7.9µM* | 1%
O=c1n(Cc2ccc(Cl)cc2)c2ccccc2c2nc(-c3ccccc3)nn12 | 39% | -2% | . | -5% | -6%[59 µM] | .
Cc1cccc(-n2c(-c3csc(C)c3C)n[nH]c2=S)c1 | -2% | 22µM* | 2% | -11% | 1.1µM* | -8%
COc1cccc(CNC(=O)[C@H](C)NC(=O)C2CCN(S(=O)(=O)c3ccccc3)CC2)c1 | 7% | ? | 9% | -6% | -5% | 27µM*
CCN(CC)c1ccc2c(Cl)c(Br)c(=O)oc2c1 | 466% | 104%[57.1 µM] | 56µM* | 163% | 9%[0.0925 µM] | -20%
COc1ccc(NC(=O)c2cc(-c3ccccc3O)no2)cc1 | -16% | ? | . | -28% | 13µM* | .
Cc1ccc(S(=O)(=O)Cn2nnnc2C(C(C)C)N2CCN(Cc3ccco3)CC2)cc1 (centres undefined) | 24% | -9% | 11% | -6% | 7% | -2%
COc1ccccc1CNC(=O)COC(=O)CCN=C1NS(=O)(=O)c2ccccc21 | 26% | -8% | . | -4% | ? | 0%
CCOC(=S)SCC(=O)Nc1ncc(C)s1 | 23% | -7% | 16µM* | -3% | . | 0%
CCN(CC)c1ccc(CNc2nc3ccccc3n2CCN2CCCCC2)cc1 | ? | 40µM* | 3% | 14µM* | 25µM* | -3%
COc1ccc(CNC(=O)CCCSc2ccccc2)cc1 | 23% | 15% | 13% | 4% | 49% | 1%
Cc1nc2c(C(=O)N3CCOCC3)cnn2c(C)c1Cc1cccc(Cl)c1 | . | . | 10% | -22% | 50µM* | .
Cc1cccc(-c2noc(CNC(=O)c3ccoc3C)n2)c1 | 31% | -23% | 32µM* | -24% | 15% | ?
SMILES | HP1b binding inh | JMJD2A Tudor | Sfp inh | BAZ2B inh | G9a block | PLK1 PBD block
Cc1cccc(C)c1N(C(=O)c1ccco1)C(C(=O)NC1CCCC1)c1ccncc1 (centres undefined) | 48% | -1% | 22% | 4% | 0% | -5%
CCN1CCN(c2ccc(NC(=O)c3cc(OC)c(OC)c(OC)c3)cc2)CC1 | 42% | -10% | 3% | -23% | ? | 7%
N#Cc1sc2nc(C3CC3)cc(-c3ccccc3)c2c1N | 263% | 115% | -15% | 145% | 185% | 4%
CCc1nnc(NC(=O)c2ccc(S(=O)(=O)N3CCCC3)cc2)s1 | 36% | 14% | 23% | 1% | 7% | 0%
CCOCCCNC(=O)c1ccc(N2CC3CC(C2)c2cccc(=O)n2C3)c(NC(=O)Nc2cccc(OC)c2)c1 (centres undefined) | 21% | -8% | 11% | -32% | 7%[59 µM] | -8%
O=C(C1=C[C@H](c2csc3ccccc23)C[C@H](OCCCCO)O1)N1CCN(Cc2ccccc2)CC1 | 5% | ? | ? | 50µM* | ? | 9%
CC(C)c1cc(C(C)C)c(S(=O)(=O)Nc2cccc3cccnc23)c(C(C)C)c1 | . | -1% | -1% | . | . | .
N=C(N)N | . | . | 12% | . | . | .
O=C(COC(=O)COc1ccc(Nc2ccccc2)cc1)NCc1ccco1 | ? | 56µM* | -14% | 50µM* | 50µM* | -7%
O=C(O)COc1c(-c2ccc(Cl)cc2)oc2ccccc2c1=O | 27% | -24%[57.1 µM] | 12% | -38% | ? | -19%
CSCCOC(=O)COc1ccc(/C=N/NC(=O)c2nn(C)cc2Cl)cc1 | 26% | -1% | 4% | -5% | 40µM* | 0%
CCn1cnc2cc(NCc3ccc(N(C)C)cc3)ccc21 | 32µM* | 10µM* | -5% | 10µM* | 11µM* | -6%
Cc1nn2c(C)c(C(=O)NC(C)(C)C)cnc2c1-c1ccc(F)cc1 | 23% | -14% | . | -4% | 13%[59 µM] | .
CN(C)c1ccc(C(CNS(=O)(=O)c2ccc(Cl)cc2)N2CCOCC2)cc1 (centres undefined) | -18% | ? | . | 40µM* | ? | .
O=S(=O)(c1cccc(C(F)(F)F)c1)N1CCN(c2ccccc2)CC1 | 36% | 8% | 14% | 6% | 2%[59 µM] | -5%
Cc1cccc(-c2nn(-c3ccccc3)cc2C(=O)N(C)CC(=O)Nc2ccc(N3CCOCC3)cc2)c1 | 3% | -21% | . | ? | 7.9µM* | -1%
CN(C)CCCN(C(=O)CCOc1ccccc1)c1nc2ccc(F)cc2s1 | 17% | -24% | -21% | . | 28µM* | ?
O=[N+]([O-])c1ccc(O)c(C=Nc2ccc3nc(-c4ccccc4)[nH]c3c2)c1 | 8% | -25% | 19% | -6% | 7%[59 µM] | -4%
O=S(=O)(Nc1cccnc1)c1cccc2ccccc12 | 10% | -10% | . | . | . | .
O=C(O)c1cc(N/N=C/C(Cl)=C/c2ccccc2)ccc1Cl | 9% | -30% | -21% | 35µM* | 35µM* | ?
CNC(=S)N(Cc1ccc(OC)cc1)C1CC(=O)N(c2ccc(OC)cc2)C1=O (centres undefined) | ? | -16% | 11% | 7% | -10%[59 µM] | -12%
COC(=O)c1c(NC(=O)Cc2ccccc2)sc2c1CCN(C(C)C)C2 | 16% | -20% | 15% | 10% | -6% | 1%
CCOc1cc(S(=O)(=O)NCCc2c(C)[nH]c3ccc(C)cc23)ccc1F | -5% | 50µM* | . | 35µM* | -46%[59 µM] | .
COc1ccc2sc(-c3ccc(N(C)C)cc3)c(C#CC(C)(C)O)c2c1 | 77% | 15% | . | 22% | 6%[0.501 µM] | -6%
